Assay outcomes: PubChem, National Center for Advancing Translational Sciences (NCATS)
Menin-MLL FL inh: menin-MLL binding inhibition, fluorescein peptide | Fluorescence polarization, fluorescein-MLL peptide displacement from menin | FP activity change, % at 61.4 µM | 290,000 tested, under 10 active | AID 1766; active = well fitted curve in the direction sought with a large enough effect in the polarisation, not every such curve was filed as active; inconclusive = small, poorly fitted or top-dose-only effect, or effect the other way, or a change in a side signal; inactive = no such curve, though single readings can be large or run the other way; the % refers to the polarisation
CXXC DNA block: inhibitors of human MLL CXXC domain-DNA interaction; Potency, µM (top dose mostly 115 µM), usual class: inhibitors; Q03164; MLL-CXXC / FITC-HOXA9 DNA fluorescence polarization; 290,000 tested, 0.037% active; active = well fitted inhibition curve with a large enough effect in the polarisation, with a control signal flat, not every such curve was filed as active; inconclusive = small, poorly fitted or top-dose-only effect, or effect the other way, or a change in a side signal; inactive = no such curve, though single readings can be large or run the other way; the % refers to the polarisation
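Fluorescence polarization: 7 uM MLL-CXXC (stock) preincubated 5 min with compounds, then 50 nM fluorescein-HOX-A9 DNA (stock) added; 30 min ambient. Buffer 50 mM Tris-HCl pH 7.5, 50 mM NaCl, 1 mM DTT, 0.05% BSA.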
Menin MLL FP TR: menin-MLL binding inhibition, Texas Red mutant peptide. O00255. Menin + Texas Red MLL mutant peptide, fluorescence polarization. Potency, µM (titrated, usually from 61.6 µM), usual class: inhibitors. 270,000 tested, 0.23% active. AID 1768; active = well fitted inhibition curve with a large enough effect in the polarisation, with a control signal flat, not every such curve was filed as active; inconclusive = small, poorly fitted or top-dose-only effect, or effect the other way, or a change in a side signal; inactive = no such curve, though single readings can be large or run the other way; the % refers to the polarisation
Tb PFK inh-1: inhibitors of T. brucei phosphofructokinase | O15648 | T. brucei PFK, ADP-Glo luminescence | Potency, µM (titrated, usually from 57.5 µM), most hits filed as inhibitors | 330,000 tested, 0.17% active | AID 485367; also: nearly all actives have a fitted effect of over 60% in size
Target sequence (O15648 whole entry, looked up): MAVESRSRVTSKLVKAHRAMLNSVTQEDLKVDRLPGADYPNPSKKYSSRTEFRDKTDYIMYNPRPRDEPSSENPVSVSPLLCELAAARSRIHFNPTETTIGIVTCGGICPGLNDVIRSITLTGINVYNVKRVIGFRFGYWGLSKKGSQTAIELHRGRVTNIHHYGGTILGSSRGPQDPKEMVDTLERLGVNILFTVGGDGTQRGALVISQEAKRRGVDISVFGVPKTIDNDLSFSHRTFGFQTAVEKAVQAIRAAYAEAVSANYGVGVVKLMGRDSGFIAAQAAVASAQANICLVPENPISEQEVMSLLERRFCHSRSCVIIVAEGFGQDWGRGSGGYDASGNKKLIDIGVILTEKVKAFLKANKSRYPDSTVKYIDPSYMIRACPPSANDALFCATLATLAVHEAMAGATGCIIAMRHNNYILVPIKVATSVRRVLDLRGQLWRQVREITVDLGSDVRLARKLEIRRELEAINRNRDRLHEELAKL
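Compounds were pin-transferred as a titration series up to 57 uM into substrate buffer (0.5 mM F6P, 0.1 mM ATP, pH 8.0), then 1.25 nM PFK was added and reactions ran 45 min before ADP-Glo detection.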
RGS12 GoLoco inh: blocks human Gai1 binding to RGS12 GoLoco peptide, red readout; Gai1:RGS12 GoLoco peptide FP, rhodamine, 10 min; Potency, µM (top dose mostly 61.6 µM), hits mostly inhibitors; 230,000 tested, 0.44% active; active = well fitted inhibition curve with a large enough effect, not every such curve was filed as active; inactive = no such curve, though single readings can be large or run the other way; also: nearly all actives have a fitted effect of over 30% in size
Target sequence (P63096 whole entry, looked up): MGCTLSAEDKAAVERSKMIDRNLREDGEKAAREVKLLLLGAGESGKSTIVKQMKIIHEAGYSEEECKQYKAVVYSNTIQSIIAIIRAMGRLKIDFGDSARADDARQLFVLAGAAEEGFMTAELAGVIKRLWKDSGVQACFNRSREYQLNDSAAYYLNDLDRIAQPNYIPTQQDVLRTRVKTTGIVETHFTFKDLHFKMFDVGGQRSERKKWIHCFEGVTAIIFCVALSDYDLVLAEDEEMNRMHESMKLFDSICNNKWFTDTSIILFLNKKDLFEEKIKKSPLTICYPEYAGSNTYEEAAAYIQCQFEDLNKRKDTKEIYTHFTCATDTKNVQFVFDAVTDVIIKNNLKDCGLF
MLL CXXC FP-Fl: inhibitors of human MLL CXXC domain-DNA interaction | shares compounds with CXXC DNA block | AID 624160 | Potency, µM (series often up to 345 µM), most hits filed as inhibitors | MLL CXXC-DNA binding, fluorescein FP | 200 tested, 70% active; also: nearly all actives have a fitted effect of over 80% in size
MLL CXXC FP-TR: inhibitors of human MLL CXXC domain-DNA interaction, Texas Red format | shares compounds with CXXC DNA block | Potency, µM (doses to about 345 µM), hits mostly inhibitors | 200 tested, 40% active | MLL CXXC-DNA binding, Texas Red fluorescence polarization; also: nearly all actives have a fitted effect of over 75% in size
MLL CXXC HTRF: MLL CXXC-DNA interaction inhibition, HTRF readout | shares compounds with CXXC DNA block | MLL CXXC-DNA binding, HTRF, biochemical | 210 tested, 30% active | Potency, µM (titrated, usually from 172 µM), usual class: inhibitors; also: nearly all actives have a fitted effect of over 80% in size
TbPFK ATP: Tb phosphofructokinase inhibition, orthogonal luminescence; 1,100 tested, 47% active; AID 504636; Tb PFK enzyme, ATP depletion, Kinase-Glo Plus luminescence; Potency, µM (series often up to 57.5 µM); shares compounds with Tb PFK inh-1; calls by dose curve; also: nearly all actives have a fitted effect of over 60% in size
Tb PFK inh-2: validation of T. brucei phosphofructokinase inhibitors | 1,100 tested, 41% active | purified T. brucei PFK, ADP-Glo luminescence, 45 min | Potency, µM (doses to about 57.5 µM), hits mostly inhibitors | AID 504637 | shares compounds with Tb PFK inh-1; also: nearly all actives have a fitted effect of over 60% in size
Hits are given with their value. Compounds with a hit are over-represented: about 0.43% of the library has one in this group of screens. Unless noted, calls follow the shape of the dose curve; as a rule, active = well fitted curve in the direction sought with a large enough effect; inconclusive = small, poorly fitted or top-dose-only effect, or another doubt; inactive = no such curve, though single readings can be large; an effect the other way counts as inactive or inconclusive.

Results for CC(C(Sc1ccccc1N)c1ccccc1)[N+](=O)[O-] (configuration not stated) ?
Menin-MLL FL inh: inactive; CXXC DNA block: inconclusive; Tb PFK inh-1: 24µM; RGS12 GoLoco inh: inactive; TbPFK ATP: inconclusive; Tb PFK inh-2: inconclusive

What do the screens show for `Cc1c(Br)c([N+](=O)[O-])nn1CC(=O)Nc1ccc(CC#N)cc1`?
Menin-MLL FL inh: inactive; CXXC DNA block: inactive; Menin MLL FP TR: inactive; Tb PFK inh-1: inconclusive; RGS12 GoLoco inh: inactive; TbPFK ATP: inconclusive; Tb PFK inh-2: inconclusive

How did Cc1cccc(NCc2ccc([N+](=O)[O-])s2)c1 do in these assays?
Menin-MLL FL inh: inactive; CXXC DNA block: inactive; Menin MLL FP TR: inactive; Tb PFK inh-1: inconclusive; TbPFK ATP: 21µM; Tb PFK inh-2: inconclusive

What do the screens show for `COC1C=CO[C@@]2(C)Oc3c(C)c(O)c4c(O)c(c(C=NN5CCN(C)CC5)c(O)c4c3C2=O)NC(=O)/C(C)=C\C=CC(C)C(O)[C@@H](C)C(O)C(C)[C@H](OC(C)=O)C1C` (some centres not stated)?
Menin-MLL FL inh: inactive; CXXC DNA block: inactive; Menin MLL FP TR: inconclusive; RGS12 GoLoco inh: inactive

What do the screens show for `Cc1cc(C)n(-c2ccc(S(=O)(=O)N3CCOCC3)cc2[N+](=O)[O-])n1`?
Menin-MLL FL inh: inactive; CXXC DNA block: inactive; Tb PFK inh-1: inactive; RGS12 GoLoco inh: inactive

Results for COc1ccc(C)cc1-n1nnnc1SCC(=O)NC(=O)NCc1ccco1 ?
Menin-MLL FL inh: inactive; CXXC DNA block: inactive; Menin MLL FP TR: inconclusive; Tb PFK inh-1: 11µM; RGS12 GoLoco inh: inactive; TbPFK ATP: inactive; Tb PFK inh-2: inactive

What do the screens show for `N#Cc1cccc(C(=O)Nc2cc(S(=O)(=O)N3CCOCC3)ccc2N2CCCC2)c1`?
Tb PFK inh-1: inactive

How did CC(C)N1C(=O)/C(=C\c2nc3ccccc3c(=O)[nH]2)c2ccccc21 do in these assays?
Menin-MLL FL inh: inactive; CXXC DNA block: inactive; Menin MLL FP TR: inactive; Tb PFK inh-1: inconclusive; RGS12 GoLoco inh: inactive

How did CCn1c(C)nc2cc(C(=O)N/N=C/c3ccc(O)c(O)c3O)ccc21 do in these assays?
Menin-MLL FL inh: inactive; CXXC DNA block: inactive; Menin MLL FP TR: inconclusive; Tb PFK inh-1: inconclusive; RGS12 GoLoco inh: inactive; TbPFK ATP: inconclusive; Tb PFK inh-2: inconclusive

What do the screens show for `Cc1ccccc1-c1nn[nH]n1`?
Menin-MLL FL inh: inactive; CXXC DNA block: inactive; Menin MLL FP TR: inactive; Tb PFK inh-1: inactive; RGS12 GoLoco inh: inactive

Results for Cc1cc(C(=O)Nc2ccc(N3CCOCC3)cc2)c2ccccc2n1 ?
Menin-MLL FL inh: inactive; CXXC DNA block: inactive; Menin MLL FP TR: inactive; Tb PFK inh-1: inactive; RGS12 GoLoco inh: inactive

How did S=C(NCCCN1CCOCC1)N1CCN(c2cccc(Cl)c2)CC1 do in these assays?
Menin-MLL FL inh: inactive; CXXC DNA block: inactive; Menin MLL FP TR: inactive; Tb PFK inh-1: inconclusive; TbPFK ATP: 21.3µM; Tb PFK inh-2: 26.9µM

How did CC1=NN(CCC#N)C(=O)/C1=C/c1ccc(N(C)C)cc1 do in these assays?
Menin-MLL FL inh: inactive; CXXC DNA block: inactive; Menin MLL FP TR: inactive; Tb PFK inh-1: 21.3µM; RGS12 GoLoco inh: inactive; TbPFK ATP: 10.7µM; Tb PFK inh-2: 26.9µM

Results for O=C(NCCc1ccccc1)c1ccc2nc(-c3ccco3)c(-c3ccco3)nc2c1 ?
Menin-MLL FL inh: inactive; CXXC DNA block: inconclusive; Menin MLL FP TR: inconclusive; Tb PFK inh-1: inconclusive; RGS12 GoLoco inh: inactive; TbPFK ATP: inconclusive; Tb PFK inh-2: inconclusive

How did Cc1ccc(NC(=O)c2ccc(C(C)(C)C)cc2)cc1[N+](=O)[O-] do in these assays?
CXXC DNA block: inactive; Menin MLL FP TR: inactive; Tb PFK inh-1: inactive; RGS12 GoLoco inh: inactive

Results for O=C1OC(/C(=C\Nc2ccc(F)cc2F)[N+](=O)[O-])c2ccccc21 (configuration not stated) ?
Menin-MLL FL inh: inactive; CXXC DNA block: inconclusive; Menin MLL FP TR: inactive; Tb PFK inh-1: inconclusive; RGS12 GoLoco inh: inactive; MLL CXXC FP-Fl: inactive; MLL CXXC FP-TR: 126µM; MLL CXXC HTRF: inactive; TbPFK ATP: inactive; Tb PFK inh-2: inactive

Results for CCOC(=O)c1c(NC(=O)COC(=O)c2ccc(NC(=O)CC#N)cc2)sc(C(=O)NC)c1C ?
Tb PFK inh-1: 0.849µM; TbPFK ATP: 6.01µM; Tb PFK inh-2: 6.75µM

What do the screens show for `CN(CCOc1ccccc1)CC(=O)Nc1cccc(C#N)c1`?
Menin-MLL FL inh: inactive; CXXC DNA block: inactive; Menin MLL FP TR: inactive; Tb PFK inh-1: inactive

How did O=C(O)C1CCCCC1C(=O)Nc1cccc(Br)c1 (configuration not stated) do in these assays?
Tb PFK inh-1: 17µM; TbPFK ATP: 12µM; Tb PFK inh-2: 27µM

Results for S=C1CCSc2ccc(Cl)cc2N1 ?
Menin-MLL FL inh: inactive; CXXC DNA block: inactive; Menin MLL FP TR: inactive; Tb PFK inh-1: inconclusive; RGS12 GoLoco inh: inactive; TbPFK ATP: inconclusive; Tb PFK inh-2: inconclusive

How did CCOC(=O)c1c(NC(=O)COC(=O)c2ccc(O)cc2)sc(C(=O)N(C)C)c1C do in these assays?
Menin-MLL FL inh: inactive; CXXC DNA block: inactive; Menin MLL FP TR: inactive; Tb PFK inh-1: inactive; RGS12 GoLoco inh: inactive

What do the screens show for `O=C(NCCS(=O)(=O)N1CCN(c2cccc(Cl)c2)CC1)c1ccc2c(c1)OCO2`?
Tb PFK inh-1: inconclusive; TbPFK ATP: 21µM; Tb PFK inh-2: inconclusive

How did Clc1ccc(CN2C3=NCCCN3c3ccccc32)cc1Cl do in these assays?
Menin-MLL FL inh: inactive; CXXC DNA block: inactive; Menin MLL FP TR: inactive; Tb PFK inh-1: 13µM; RGS12 GoLoco inh: inactive; TbPFK ATP: 7.6µM; Tb PFK inh-2: 13µM

What do the screens show for `Clc1ccc(CSc2nnc([C@@H]3CCCN3)o2)cc1Cl`?
Menin-MLL FL inh: inactive; CXXC DNA block: inactive; Menin MLL FP TR: inactive; Tb PFK inh-1: 30µM; RGS12 GoLoco inh: inactive; TbPFK ATP: 12µM; Tb PFK inh-2: 27µM

How did O=C(CCn1c(=S)oc2ccccc21)NC1CCCCCCC1 do in these assays?
Menin-MLL FL inh: inactive; CXXC DNA block: inactive; Tb PFK inh-1: inactive; RGS12 GoLoco inh: inactive

What do the screens show for `Cc1cc(C)c2c(=O)n(CC(=O)NCCCN3CCOCC3)sc2n1`?
Menin-MLL FL inh: inactive; CXXC DNA block: inactive; Menin MLL FP TR: inactive; Tb PFK inh-1: 8.5µM; RGS12 GoLoco inh: 32µM; TbPFK ATP: inconclusive; Tb PFK inh-2: 11µM

What do the screens show for `Cc1ccc(-n2c(SCC(=O)NC3CCS(=O)(=O)C3)nc3ccccc3c2=O)cc1C` (configuration not stated)?
Tb PFK inh-1: inactive
